Assay [1] concerns the target Albumin (Bos taurus) (UniProt P02769). The assay is described as follows: bovine serum albumin binders on microarray, profiling panel, artefact control for SMM control protein annotation, biochemical, small-molecule microarray, Alexa647 label, 635/667 nm fluorescence (AID 1118).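 Note: score merges 667 nm emission intensity and signal-to-noise per printed compound spot.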 The conditions noted are these: BSA-A647 binding, fluorescence 635 nm, higher = more signal.

Assay [2] can be described thus: small-molecule microarray binders of probe aXIP, primary screen, biochemical, NeuroSMM set, 635/667 nm fluorescence (AID 1119).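 Note: probe is the protein aXip251-270 applied at 1 µg/mL to compound-printed slides; binding of probe to printed compounds measured as 667 nm fluorescence plus signal to noise.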 The settings on record: higher = more signal, called active from +8 up or from −8 down.
Assay [3] is described as follows: small-molecule binders of probe aNOTCH3, primary screen, biochemical, small-molecule microarray, 635/667 nm fluorescence (AID 1120).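 Note: probe is a biotin-tagged antibody raised against NOTCH3 rather than NOTCH3 protein; score merges spot fluorescence near 667 nm with spot signal to noise.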 The settings on record: higher = more signal.
The nature of assay [4]: small-molecule binders of probe aNOTCH2, primary screen, biochemical, small-molecule microarray, 635/667 nm fluorescence (AID 1121).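 Note: score merges feature fluorescence read at 667 nm with its signal to noise.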 The conditions noted are these: higher = more signal.
Assay [5] has as its target Carbonic anhydrase 2 (Homo sapiens) (UniProt P00918). The assay is described as follows: CAII small-molecule binders, profiling panel, biochemical, small-molecule microarray, Alexa647-labelled CAII (AID 1122). The conditions noted are these: CAII-A647 binding fluorescence, higher = more signal.
Assay [6] in a line: COS7 lysate on small-molecule microarray, probe aHis, 635 nm (AID 1123).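 Note: z-score combines 667nm fluorescence intensity with signal-to-noise per printed compound spot.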 The conditions noted are these: COS7 cell lysate, fluorescence, higher = more signal.
A short description of assay [7]: compound binding in COS7 lysate, probe aLAP1, primary screen, cell lysate, small-molecule microarray (AID 1124).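 Note: lysate comes from COS7 cells expressing LAP1 and is applied at 0.3 µg/mL; score merges spot fluorescence near 667 nm with signal-to-noise over triplicate slides.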 The settings on record: probe aLAP1, fluorescence, higher = more signal.
Assay [8] concerns Sam68 (KHDRBS1). The assay is described as follows: Sam68 small-molecule binders, primary screen, biochemical, small-molecule microarray, 635 nm fluorescence (AID 1125).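 Note: score merges 667 nm channel intensity with signal to noise over triplicate slides.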 The conditions noted are these: small-molecule microarray binding, higher = more signal.
The test system of assay [9] is Chordin-like protein 2 (CHRDL2). The assay can be described thus: CHRDL2 small-molecule binders, primary screen, biochemical, small-molecule microarray, 635 nm fluorescence (AID 1126).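 Note: printed compound slides probed with Chrdl2 protein at 4 µg/mL for 1 h at 4 C; score merges 667 nm emission intensity with signal to noise over three replicate slides.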 The settings on record: small-molecule microarray binding, fluorescence 635 nm; higher = more signal.
In assay [10] the target is Concanavalin-A (Canavalia ensiformis) (UniProt P02866). The assay is described as follows: ConA small-molecule binders, primary screen, artefact control for SMM control protein annotation, biochemical, small-molecule microarray, Alexa647 label, 635 nm (AID 1127).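 Note: z combines 667 nm emission intensity with signal-to-noise across three replicate slides.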 The settings on record: ConA-A647 binding fluorescence, higher = more signal.
Assay [11] can be described thus: anti-His antibody binders, primary screen, artefact control for SMM control protein annotation, biochemical, small-molecule microarray, 635 nm fluorescence (AID 1128).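 Note: score merges feature fluorescence with signal-to-noise for each printed compound spot.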 The conditions noted are these: anti-His Alexa647 antibody binding, higher = more signal.
Assay [12] deals with Human papillomavirus type 1a E7 protein (residues 1-88). The assay can be described thus: HPV1a E7 small-molecule binders, primary screen, biochemical, small-molecule microarray, residues 1-88, 635 nm (AID 1129). The conditions noted are these: small-molecule microarray binding, fluorescence 635 nm; higher = more signal.
Assay [13] addresses Focal adhesion kinase 1 (Homo sapiens) (UniProt Q05397). The assay can be described thus: small-molecule microarray binders of FAK, primary screen, biochemical, 635/667 nm fluorescence, BSA, DTT (AID 1130).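 Note: composite of spot emission at 667 nm and signal to noise over triplicate slides.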 The settings on record: PTK2 binding, 635 nm fluorescence, higher = more signal.
The test system of assay [14] is Fibrinogen (Alexa647-labelled). The assay can be described thus: fibrinogen binders on compound microarrays, profiling panel, artefact control for SMM control-protein annotation, biochemical, small-molecule microarray, 635/667 nm fluorescence (AID 1131).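 Note: z-score merges 667 nm fluorescence with per-spot signal-to-noise over triplicate slides.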 The conditions noted are these: fibrinogen-A647 binding fluorescence, higher = more signal.
Assay [15] concerns the target Follistatin (Homo sapiens) (UniProt P19883). The assay can be described thus: follistatin binders on small-molecule microarrays, primary screen, biochemical, small-molecule microarray, 635/667 nm fluorescence (AID 1132). The conditions noted are these: FST binding, 635 nm fluorescence, higher = more signal.
Assay [16] has as its target Fibroblast growth factor 2 (Homo sapiens) (UniProt P09038). The assay is described as follows: FGF2 binders on small-molecule microarrays, primary screen, biochemical, small-molecule microarray, 635/667 nm fluorescence (AID 1133). The conditions noted are these: small-molecule microarray binding, FGF2, fluorescence 635/667; higher = more signal.
A short description of assay [17]: mitochondrial membrane potential change in A549 cells, profiling panel, cell-based, JC-1 fluorescence, basal, 24 h, 100 nL (AID 1138).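 Note: A549 lung adenocarcinoma cells under basal conditions with no added stimulus; test concentration not given here.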 The conditions noted are these: higher = more signal.
Assay [18] concerns Lefty1. The assay is described as follows: Lefty1 binders on small-molecule microarrays, primary screen, biochemical, small-molecule microarray, 635/667 nm fluorescence (AID 1139). The settings on record: small-molecule microarray binding, fluorescence 635/667; higher = more signal.
The subject of assay [19] is wheat germ agglutinin (Triticum aestivum), Alexa647-labelled. The assay can be described thus: wheat germ agglutinin binders on compound microarrays, profiling panel, artefact control for SMM control-protein annotation, biochemical, small-molecule microarray, 635/667 nm fluorescence (AID 1140).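 Note: score merges 667 nm feature emission with signal to noise over triplicate slides.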 The settings on record: WGA-A647 binding, 635 nm fluorescence, higher = more signal.

The target in assay [20] is Luciferin 4-monooxygenase (Photinus pyralis) (UniProt P08659). The assay is described as follows: firefly luciferase enzyme inhibitors, primary screen, biochemical, luminescence, purified enzyme, 2006 set (AID 1141).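 Note: cell-free assay with purified firefly luciferase at 100 ng per well in PBS; test concentration not given here.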 The settings on record: SteadyGlo luminescence, 30 min, higher = more signal, called active from +8 up or from −8 down.

Active and inactive are the calls of the source.

Chain of Albumin (Bos taurus) (P02769 whole entry, looked up): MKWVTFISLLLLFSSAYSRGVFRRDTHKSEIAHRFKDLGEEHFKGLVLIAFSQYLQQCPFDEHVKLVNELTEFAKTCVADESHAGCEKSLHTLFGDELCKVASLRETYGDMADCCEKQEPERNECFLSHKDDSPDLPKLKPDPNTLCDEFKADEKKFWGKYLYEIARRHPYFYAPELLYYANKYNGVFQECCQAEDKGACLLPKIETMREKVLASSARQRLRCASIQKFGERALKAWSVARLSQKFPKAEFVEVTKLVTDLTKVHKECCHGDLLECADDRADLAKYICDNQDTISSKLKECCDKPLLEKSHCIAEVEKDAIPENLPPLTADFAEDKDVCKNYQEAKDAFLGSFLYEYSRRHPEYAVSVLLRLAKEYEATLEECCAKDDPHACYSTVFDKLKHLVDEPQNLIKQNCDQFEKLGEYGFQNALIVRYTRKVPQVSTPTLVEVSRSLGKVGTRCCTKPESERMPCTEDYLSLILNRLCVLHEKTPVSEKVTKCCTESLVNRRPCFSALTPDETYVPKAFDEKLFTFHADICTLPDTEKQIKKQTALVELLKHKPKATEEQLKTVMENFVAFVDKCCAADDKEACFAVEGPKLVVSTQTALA
Chain of Focal adhesion kinase 1 (Homo sapiens) (Q05397 whole entry, looked up): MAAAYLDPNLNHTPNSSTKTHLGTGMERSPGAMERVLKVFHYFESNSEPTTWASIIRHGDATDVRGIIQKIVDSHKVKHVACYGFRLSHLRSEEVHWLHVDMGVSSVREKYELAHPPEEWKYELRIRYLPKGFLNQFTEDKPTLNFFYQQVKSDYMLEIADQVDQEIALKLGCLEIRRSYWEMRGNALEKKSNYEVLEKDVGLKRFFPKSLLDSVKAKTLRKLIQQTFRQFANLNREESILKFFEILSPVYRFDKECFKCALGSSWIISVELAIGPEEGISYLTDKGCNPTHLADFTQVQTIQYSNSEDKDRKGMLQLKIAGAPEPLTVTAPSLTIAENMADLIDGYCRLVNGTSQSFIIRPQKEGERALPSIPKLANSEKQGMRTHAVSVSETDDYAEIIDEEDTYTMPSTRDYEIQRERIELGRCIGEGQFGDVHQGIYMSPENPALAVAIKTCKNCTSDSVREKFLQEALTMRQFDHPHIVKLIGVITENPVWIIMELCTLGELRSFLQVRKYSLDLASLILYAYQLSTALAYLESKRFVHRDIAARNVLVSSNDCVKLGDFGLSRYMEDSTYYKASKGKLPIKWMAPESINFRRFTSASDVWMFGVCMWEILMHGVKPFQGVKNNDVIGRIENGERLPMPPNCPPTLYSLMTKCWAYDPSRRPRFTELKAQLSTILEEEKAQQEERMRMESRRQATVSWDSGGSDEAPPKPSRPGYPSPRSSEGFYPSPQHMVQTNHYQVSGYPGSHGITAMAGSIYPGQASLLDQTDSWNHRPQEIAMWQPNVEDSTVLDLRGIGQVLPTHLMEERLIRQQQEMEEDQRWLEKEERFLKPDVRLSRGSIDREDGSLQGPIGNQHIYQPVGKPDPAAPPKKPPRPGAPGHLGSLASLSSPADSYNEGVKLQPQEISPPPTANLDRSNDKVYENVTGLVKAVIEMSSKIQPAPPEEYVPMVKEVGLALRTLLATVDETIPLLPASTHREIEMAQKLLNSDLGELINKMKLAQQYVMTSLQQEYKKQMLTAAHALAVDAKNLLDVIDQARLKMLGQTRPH
Chain of Luciferin 4-monooxygenase (Photinus pyralis) (P08659 whole entry, looked up): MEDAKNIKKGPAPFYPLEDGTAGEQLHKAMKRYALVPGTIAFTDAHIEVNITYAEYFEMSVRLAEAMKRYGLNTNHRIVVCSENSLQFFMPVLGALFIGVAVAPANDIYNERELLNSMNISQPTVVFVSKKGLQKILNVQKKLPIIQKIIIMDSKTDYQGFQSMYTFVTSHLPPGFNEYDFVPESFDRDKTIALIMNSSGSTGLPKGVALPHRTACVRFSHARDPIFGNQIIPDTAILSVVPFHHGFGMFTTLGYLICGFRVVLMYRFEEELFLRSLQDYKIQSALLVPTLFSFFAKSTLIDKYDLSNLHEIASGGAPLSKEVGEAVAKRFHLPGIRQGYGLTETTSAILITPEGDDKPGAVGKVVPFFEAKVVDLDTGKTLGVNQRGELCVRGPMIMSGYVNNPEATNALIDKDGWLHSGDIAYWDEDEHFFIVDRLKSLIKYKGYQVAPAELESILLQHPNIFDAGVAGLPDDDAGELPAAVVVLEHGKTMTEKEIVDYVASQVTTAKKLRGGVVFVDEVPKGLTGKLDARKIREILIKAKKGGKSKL
Chain of Follistatin (Homo sapiens) (P19883 whole entry, looked up): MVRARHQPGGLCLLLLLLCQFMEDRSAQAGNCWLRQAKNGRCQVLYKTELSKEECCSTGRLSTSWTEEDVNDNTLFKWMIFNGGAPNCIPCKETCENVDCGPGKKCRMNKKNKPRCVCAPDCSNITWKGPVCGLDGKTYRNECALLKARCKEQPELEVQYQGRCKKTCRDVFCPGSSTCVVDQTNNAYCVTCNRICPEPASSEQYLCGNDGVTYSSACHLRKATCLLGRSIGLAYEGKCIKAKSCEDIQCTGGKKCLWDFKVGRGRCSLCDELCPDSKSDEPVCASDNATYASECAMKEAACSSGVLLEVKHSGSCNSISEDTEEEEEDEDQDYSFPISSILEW
Chain of Concanavalin-A (Canavalia ensiformis) (P02866 whole entry, looked up): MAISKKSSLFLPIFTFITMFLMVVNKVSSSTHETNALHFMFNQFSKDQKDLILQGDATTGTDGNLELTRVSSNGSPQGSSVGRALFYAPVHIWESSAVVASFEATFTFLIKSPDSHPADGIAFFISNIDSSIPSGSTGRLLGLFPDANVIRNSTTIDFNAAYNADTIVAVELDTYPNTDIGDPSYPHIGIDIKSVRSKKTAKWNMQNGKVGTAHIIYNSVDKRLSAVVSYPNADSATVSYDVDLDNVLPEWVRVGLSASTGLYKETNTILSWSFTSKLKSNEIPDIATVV
Chain of Fibroblast growth factor 2 (Homo sapiens) (P09038 whole entry, looked up): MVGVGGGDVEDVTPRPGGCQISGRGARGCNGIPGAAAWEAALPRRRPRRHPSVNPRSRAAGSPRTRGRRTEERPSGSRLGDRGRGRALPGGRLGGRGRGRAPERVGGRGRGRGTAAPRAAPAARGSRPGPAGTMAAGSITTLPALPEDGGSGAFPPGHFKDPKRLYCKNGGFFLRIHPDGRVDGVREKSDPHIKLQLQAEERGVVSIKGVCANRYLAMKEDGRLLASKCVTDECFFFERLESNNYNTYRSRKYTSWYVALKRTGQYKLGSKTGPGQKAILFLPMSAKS

In the case of `C=C(CCCC)/C(=C/C[C@@H](OC(=O)c1ccncc1)c1ccc(OCCO)cc1)c1cnc2ccccc2c1`, the composite z-score in [1] is 0.26; in [3], 0.135; in assay [4] it was -0.0859; in assay [5], 0.948; in assay [6], 0.814; in assay [7] it was 2.07. Moreover, the composite z-score in assay [8] is 1.03; in assay [9], 1.44; in assay [10], 1.15; in assay [11], 0.921; in assay [12], 0.775; in assay [13] it was -0.438. The composite z-score in assay [14] is 0.577; in assay [15], 1.44; in assay [16] it was 1.62; in assay [18], 1.64; in [19] it was 1.35. The composite Z-score in [2] was -0.0966 (inactive). Also, the figures for the z-score in assay [17] and in [20] were 0.985 and -2.3 (inactive), respectively.
Regarding `COCCOC(=O)N1C(=O)[C@@]2(c3cc(C#CCNC(N)=O)ccc31)[C@H](c1ccccc1OCCO)N1[C@H](c3ccccc3)[C@H](c3ccccc3)OC(=O)[C@H]1[C@@H]2C(=O)Nc1nc2ccccc2s1`, the composite z-score in assay [1] is 0.598; in assay [3] it was -0.0391; in assay [4], -0.0817; in assay [5], 0.439; in assay [6], 0.862; in assay [7], 0.292. Further, the composite z-score is 1.12 in assay [8]; 0.0611 in assay [9]; 1.03 in assay [10]; 0.3 in assay [11]; 0.965 in [12]; 0.374 in assay [13]. Also, the composite z-score came to 0.283 in [14]; 1.17 in assay [15]; 0.271 in [16]; 0.591 in [18]; 1.04 in [19]. Besides, in assay [2], the composite Z-score was 0.564 (inactive). Further, the z-score in [17] was -2.07; in [20], -1.87 (inactive).
Take `CC(C)C[C@@H]1NC(=O)[C@H]2C[C@@H](C(=O)NCCCC[N+](C)(C)C)[C@@H](c3cccc(OCCO)c3)N2C1=O`: the composite z-score is 0.252 in [1]; 0.217 in [3]; -0.19 in assay [4]; 0.475 in [5]; 1.89 in assay [6]; 0.987 in assay [7]. Besides, the composite z-score is 0.848 in assay [8]; 0.938 in [9]; 0.476 in [10]; 3.29 in assay [11]; -0.146 in [12]; -0.153 in assay [13]. Also, the composite z-score was -0.236 in assay [14]; 1.25 in assay [15]; 1.61 in assay [16]; 1.39 in assay [18]; -0.102 in [19]. Moreover, the composite Z-score in assay [2] was 0.331 (inactive). Further, the z-score is 1.31 in assay [17] and -1.97 (inactive) in [20].
For the molecule `NCCCCCNC(=O)[C@H]1C[C@H]2C(=O)NCC(=O)N2[C@H]1c1ccc(O)cc1`, the composite z-score in assay [1] is 1.06; in assay [3], 0.0596; in [4], -0.105; in assay [5], 0.685; in assay [6], 1.08; in assay [7], 0.521. Also, the composite z-score is 1.29 in [8]; 1.14 in assay [9]; 1.22 in assay [10]; 2.54 in assay [11]; 1.19 in [12]; 0.366 in [13]. The composite z-score in assay [14] was found to be 0.97; in assay [15], 1.48; in assay [16], 1.75; in assay [18] it was 1.69; in assay [19] it was 1.3. The composite Z-score in [2] was 0.696 (inactive). Also, the z-score was 0.68 in [17] and -1.04 (inactive) in [20].
In the case of `C/C=C/[C@@H](CCn1cc(CCO[Si](C(C)C)(C(C)C)C(C)C)nn1)[Si](C)(C)c1ccc(OC)cc1`, the composite z-score in assay [1] was -1.72; in assay [3], -0.337; in assay [4] it was -0.234; in [5], -0.609; in assay [6], -0.49; in [7] it was -0.0321. Also, the composite z-score in assay [8] is -1.07; in assay [9], -1.8; in assay [10], -2.84; in [11], -0.588; in assay [12], -0.668; in assay [13], -0.168. The composite z-score in [14] is -1.56; in [15] it was -2.11; in assay [16] it was -0.888; in [18] it was -1.16; in assay [19] it was -2.08. Further, the composite Z-score in [2] was -0.535 (inactive). The figures for the z-score in [17] and in assay [20] were 4.63 and -2.45 (inactive), respectively.

The record behind these values is PubChem BioAssay.
